ELG1 genotoxic – qHTS screen for small molecules that induce genotoxicity in human embryonic kidney (HEK293T) cells expressing luciferase-tagged ELG1. HEK293T ELG1-luciferase reporter, luminescence, 16 h. Potency, µM (titrated, usually from 46 µM), hits mostly activators. 330,000 compounds, 1.3% hits; further: nearly all actives have a fitted effect of over 60% in size
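HEK293T cells expressing luciferase-tagged ELG1 were exposed to compound or DMSO vehicle for 16 hr at 37 °C and 5% CO2. Luciferase activity was then measured with ONE-Glo after 30 min at room temperature.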
SMN2 splice up – qHTS Assay for Enhancers of SMN2 Splice Variant Expression. HEK293 SMN2-luciferase splicing reporter, luminescence, 30-36 h. AID 1458, 2008. Potency, µM (titrated, usually from 46.1 µM), most hits filed as activators. 210,000 compounds, 2.8% hits; further: nearly all actives have a fitted effect of over 55% in size
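HEK293 cells carry an SMN2 […]–luciferase reporter in which exon 7 inclusion puts luciferase in frame. Cells were plated 10-12 h before compound addition, then incubated 30-36 h at 37C. ONE-Glo luminescence was read; sodium butyrate at 4.5 mM final served as control.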
Rab9 promoter act – qHTS Assay for Rab9 Promoter Activators | Potency, µM (titrated, usually from 9.22 µM), hits mostly activators | AID 485297, 2010 | Huh7 Rab9 promoter-luciferase reporter, luminescence, 24 h | 320,000 compounds, 2.8% hits; further: nearly all actives have a fitted effect of over 60% in size
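Cells were plated at 1500 per well in reduced-serum medium with 10% FBS and left 2 h. Compound in DMSO was then added for 24 h at 37 °C. Reporter signal was read by luminescence after 10 min with luciferase detection reagent.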
NPC1 prom act – qHTS Assay for NPC1 Promoter Activators; Huh7 NPC1 promoter luciferase reporter, 24 h; 320,000 compounds, 2.4% hits; Potency, µM (top dose mostly 9.22 µM), hits mostly activators; further: nearly all actives have a fitted effect of over 60% in size
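Luminescence from an NPC1 promoter-driven luciferase reporter in stably transfected Huh7 cells was measured after 24 h compound treatment at 37 °C, followed by 10 min ambient incubation with luciferase detection reagent.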
FLuc modulator – qHTS profiling assay for firefly luciferase inhibitor/activator using purifed enzyme and Km concentrations of substrates (counterscreen for miR-21 project); 360,000 compounds, 6.9% hits; Luciferin 4-monooxygenase (Photinus pyralis), P08659; purified FLuc, Km substrates, luminescence inhibition; Potency, µM (top dose mostly 57.5 µM), usual class: inhibitors; further: nearly all actives have a fitted effect of over 55% in size
Target sequence (P08659 whole entry, looked up): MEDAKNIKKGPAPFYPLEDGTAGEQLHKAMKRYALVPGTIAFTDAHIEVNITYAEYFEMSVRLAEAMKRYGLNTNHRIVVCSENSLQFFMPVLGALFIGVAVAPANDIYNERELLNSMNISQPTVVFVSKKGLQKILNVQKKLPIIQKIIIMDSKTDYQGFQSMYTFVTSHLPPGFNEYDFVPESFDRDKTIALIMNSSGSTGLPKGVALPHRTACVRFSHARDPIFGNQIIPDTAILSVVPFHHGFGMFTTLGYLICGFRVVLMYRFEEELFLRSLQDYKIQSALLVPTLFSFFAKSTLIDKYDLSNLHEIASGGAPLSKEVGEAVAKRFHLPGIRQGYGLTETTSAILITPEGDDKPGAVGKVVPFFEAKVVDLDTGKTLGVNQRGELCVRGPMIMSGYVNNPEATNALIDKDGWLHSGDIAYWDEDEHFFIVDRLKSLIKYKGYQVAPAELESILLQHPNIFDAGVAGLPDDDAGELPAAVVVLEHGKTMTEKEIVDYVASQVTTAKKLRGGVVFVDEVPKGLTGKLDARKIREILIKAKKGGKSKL
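Purified P. pyralis luciferase (10nM final) with 10uM D-luciferin and 10uM ATP (Km levels) in 50mM Tris acetate pH 7.5, 10mM Mg acetate, 0.01% Tween-20, 0.05% BSA; qHTS 6-point titration, ~60 µM downward; luminescence read.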
Hits are given with their value; n = inactive; u = inconclusive; x = no result given; [ ] = remark or other dose. This is a sample that favours compounds with a hit; in the whole collection about 7.5% have one here. The call rests on the fitted dose curve; in most records, active means well fitted curve in the direction sought with a large enough effect; inconclusive means small, poorly fitted or top-dose-only effect, or another doubt; inactive means no such curve, though single readings can be large; an effect the other way counts as inactive or inconclusive.

SMILES	ELG1 genotoxic	SMN2 splice up	Rab9 promoter act	NPC1 prom act	FLuc modulator
O=C(N[C@@H](Cc1ccccc1)C(=O)O)c1ccccc1	x	n	x	x	x
O=C1C(Cl)=C(NCCCN2CCOCC2)C(=O)N1CCc1ccccc1	u	u	n	n	n
O=C(/C=C/c1ccco1)Nc1cccc2cccnc12	u	u	n	n	15.1µM
Cc1ccc(-n2nc3ccc(NC(=O)c4ccc5c(c4)OCO5)cc3n2)cc1	n	n	n	n	n
Cc1ccccc1NC(=O)C(=O)Nc1ccccc1C	u	x	0.89µM	1.3µM	u
COC(=O)Cc1ccc(NC(=S)Nc2ccccn2)cc1	n	x	u	n	21.3µM
O=C(Nc1nc(-c2nc3ccccc3s2)cs1)c1ccco1	u	22.4µM	u	u	u
CCOc1ccccc1NCc1cc(=O)oc2cc(C)ccc12	n	x	n	n	u
COCCCn1nnnc1SCC(=O)Nc1ccc2c(c1)OCCO2	n	x	n	n	n
Nc1cc(-c2ccc(Cl)cc2)nn1-c1ccccc1	u	14µM	3.2µM	3.2µM	6µM
CC(C)c1ccc(C(=O)Nc2cccc3cccnc23)cc1	x	n	x	x	9.5µM
Clc1ccc(OCc2cc(-c3ccccc3)no2)cc1Cl	n	n	n	n	u
Cc1nn(C(C)C(=O)NCCc2ccco2)c(=O)c2nn(-c3ccccc3)c(C)c12 (stereo unspecified)	n	x	n	n	n
Cc1ccnc(NC(=O)CCC2CCCCC2)c1	8.2µM	u	u	u	11µM
C=CCOCCN(CC)CC	n	x	n	n	n
CCOc1ccccc1CNCCOC	n	n	n	n	n
COc1ccc(NC(=O)c2ccccn2)cc1	u	1.58µM	u	0.501µM	2.69µM
CC(C)c1ccc(NC(=O)N2CCc3ccccc3C2)cc1	u	13µM	4µM	u	11µM
Clc1ccc(CCNC(c2cccc(Cl)c2)c2nnc(-c3ccccc3)o2)cc1 (stereo unspecified)	x	n	x	x	n
S=C(Nc1ccccn1)c1ccccn1	12.6µM	20µM	2.51µM	2.82µM	7.57µM
Cc1cccc(Cc2nnc(CCC(=O)N(C)CCc3ccccc3)o2)c1	18.3µM	x	3.98µM	3.55µM	7.57µM
Oc1ccc(/C=N/Nc2ncc(Cl)cc2Cl)cc1	u	x	n	n	u
Cc1ccc(C(=O)Nc2cc3c(oc2=O)CCCC3=O)cc1	u	n	u	u	21µM
COc1ccc(/C=N/Nc2nc3ccccc3c(=O)n2-c2ccccc2)cc1OC	n	n[1.84 µM]	u	n	1.9µM
CSc1ccccc1OCc1cc(C(=O)N(C)Cc2ccc(C)o2)no1	u	x	4µM	u	17µM
SMILES	ELG1 genotoxic	SMN2 splice up	Rab9 promoter act	NPC1 prom act	FLuc modulator
O=C(NCCc1ccccc1)c1cc2ccccc2oc1=O	n	x	n	u	u
C[C@@H]1CC=C[C@H]2[C@H]1C(=O)N(Cc1ccccc1)[C@H]2c1ccc(-c2ccc(F)cc2)cc1F	n	x	n	n	n
CCCCOc1ncnc2c1[nH]c1ccc(C)cc12	u	x	u	u	1.1µM
COC(=O)CCn1nnc(-c2ccc(C(C)C)cc2)n1	n	n	n	n	12µM
COc1ccc(C(=O)NNc2ncnc3c2cnn3-c2ccccc2)cc1	x	x	x	x	n
c1ccc(-c2cn(C[C@H]3CC[C@@H]([C@@H]4CC[C@H](Cn5cc(-c6ccccc6)nn5)O4)O3)nn2)cc1	n	x	n	n	n
Cc1ccc(CCNC(=O)c2ccc3c(c2)nc2n3CCOC2)cc1	x	x	x	x	n
Cc1ccc(C(=O)OCC(=O)NCCC2=CCCCC2)s1	n	n	n	n	n
c1ccc(CNc2nc3ccccc3[nH]2)cc1	u	u	u	n	6.7µM
CCN(CC)C(=O)c1ccc2nc3ccccc3nc2c1	n	n	n	n	u
COc1cc(/C=C/c2cc(C(=O)O)c3ccccc3n2)ccc1OC(F)F	n	x	3.16µM	3.16µM	0.426µM
Oc1ccc(Nc2ncnc3ccccc23)cc1	n	x	n	n	u
COc1ccccc1-c1nnc(C2CCN(S(=O)(=O)c3ccc(F)c(C)c3)CC2)o1	x	n	x	x	n
COc1ccc(/C=N/NC(=O)CCSc2nc3ccccc3s2)cc1OC	n	n	n	n	21µM
Cc1[nH]c2ccccc2c1/C=N/Nc1nc2ccccc2[nH]1	u	x	n	u	4.3µM
Cc1ccccc1NC(=O)CC(=O)Nc1ccccc1C	n	x	n	n	n
CCCC(=O)Nc1nnc(-c2ccc3c(c2)OCO3)s1	u	x	u	n	n
Nc1ccccc1C(=O)N1O[C@@H]2C=C[C@H]1CC2	n	x	x	x	x
NC(=O)c1sc2nc3c(cc2c1N)CCC3	n	u	u	u	u
COc1ccccc1NS(=O)(=O)c1cccc(C(=O)N/N=C(\C)c2cccnc2)c1	n	x	n	n	n
Cn1nccc1C(=O)Nc1sc2c(c1C(N)=O)CCCC2	u	n	u	n	9.5µM
Fc1ccc(-c2nnc(-c3ccc(Cl)cc3)o2)cc1	6.5µM	u	0.79µM	2µM	2.7µM
Cc1csc(SCc2nnc(-c3ccc(Cl)cc3)o2)n1	10µM	u	2.8µM	2.8µM	7.6µM
CCC(C)N(C(=O)Cn1nnc2ccccc21)C(C(=O)Nc1ccc(F)cc1)c1cccc(OC)c1 (stereo unspecified)	n	n	n	n	n
COc1ccc(NC(=O)Nc2ccccc2SC)cc1OC	n	x	u	n	19µM
SMILES	ELG1 genotoxic	SMN2 splice up	Rab9 promoter act	NPC1 prom act	FLuc modulator
O=C(c1ccc2c3n(nc2c1)-c1ccccc1CO3)N1CCCCC1	u	x	0.891µM	0.794µM	3.38µM
Cc1cccc(NC(=O)c2cc(-c3cc(C)c(C)cc3O)n[nH]2)c1	u	x	0.56µM	0.89µM	u
O=C(Nc1ccc(Cl)cc1)Nc1cnccn1	n	x	n	n	u
O=C1CCc2cc(NS(=O)(=O)c3ccccc3)cc3c2N1CC3	4.11µM	x	n	n	n
O=C(NC1CC1)c1sc2cc(Cl)ccc2c1Cl	u	x	u	u	6.7µM
Cc1ccc(-c2csc(NC(=O)c3ccccc3Cl)c2C(=O)O)cc1	n	x	n	n	27µM

Bioassay records (PubChem BioAssay)
